Among all 53,000 sequences or so, about 3,700 (7%) were called active. The sample as a whole holds a higher share of actives than the screen did. Values without a mark were called inactive.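 The calls were made as follows: active = gene knockdowns whose robust z-score for IL-1 alpha signal is at least 2 or at most -2, so actives lie on both sides; inactive = the rest.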

A short description of the assay: Components of the Cytosolic LPS Sensing Pathway: Gene Identification via Genome-wide siRNA Screen.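 Also: robust z of the log signal after scaling to non-targeting control siRNA wells of the plate.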 Conditions: RAW264.7 macrophages, IL-1a HTRF, actives lie on both sides, screened at 100 nM (by protocol), cells primed 5 h with Pam3CSK4 first. In short, it runs like this:
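Supernatant IL-1a by HTRF from RAW264.7 cells primed with Pam3CSK4 (5 hours) and transfected with LipidA (24 hour) after 48h siRNA knockdown at 100 nM; cell viability checked with CellTiter-Glo.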
(Time-resolved FRET reads energy transfer from a long-lived donor to a nearby acceptor.)
With GGAACUGAAAUUCAGUUGGTT against Azin1, the z-score is 0.218.

With GGUGGAGUUCGUGUUGAGCTT against Slc6a11, the z-score was -0.527. For the sequence CCUCUAUUCUCCGUCUAUGTT against Fars2, the z-score was 2.45 (active). As for GGGAACCUUACUGUGUUAUTT against Gpr85, the z-score was 0.477. On to GCAGAAUGAGUUCAGACGATT against Mgmt, for which the z-score was 0.36.

Take GGUCUUCAUCUGUCCAACUTT against Tmlhe: the z-score is -2.09 (active). Turning to “GCUUUACGAUACUCCAUAUTT against Shd”, the z-score was -0.506. Regarding GGCCCAGCAGACAACUUUATT against Sgca, the z-score is 0.797.

Turning to GCACAGAGGUCAGUUAAAGTT against St8sia3, the z-score was 1. As for GCUUACUAAGGUGAUAAUGTT against Il17d, the z-score was 0.0918. On to GGAGAAUGACUACUAUACUTT against Stt3a, for which the z-score is -0.127. On to GGCAAUUACCCACCCUGUUTT against Mfsd6, for which the z-score was -2.57 (active). As to UAAGGCCAUCUAGUGGAGATT against C8g, the z-score was -0.199. Take GGUGACUAGAAAAAUGGAUTT against Cd1d1: the z-score is 0.528. Then CCGACAGCUCUAAAGGAACTT against Celf6, with 0.838. Regarding GGCAUGGAAUAUGAUGUUATT against Nlrp9b, the z-score is -1.72. The value for GCGAUACAACUCUUAUGACTT against Dennd5b was -0.521; that for GGAAGAUUGAAAUAGGCGATT against Mecom was -1.25; that for GCUUACAUUAAAGGAUAUGTT against Rab5c was 2.17 (active). Consider CCAAUGAGAGUUCUAUGAUTT against Cxxc4, for which the z-score is -0.192. As to GGAUCUGUAUUGUAAACAATT against Pcmtd2, the z-score was 0.463.

For the sequence GCUCUGUUCACCUACCCGATT against Anapc16, the z-score is 0.264. Take GGAAGAACAAAAAACCAUGTT against Sf3b2: the z-score was -2.14 (active). Then GAACGUGCAGCUGACAGAGTT against Ppp1ca, with -1.03; and GCUCUCACACCCUUAUGUATT against Nptn, with -1.45. In the case of GGAACCUUCUCCAAAGCAATT against Rpgrip1, the z-score is -2.45 (active). For the sequence CGGGAUAGACUAUAAGACUTT against Rab40c, the z-score was 0.612. Consider CCGGAGGUUCCAACAAACUTT against Dlx1, for which the z-score is -0.591. Take GCUAGGACUACAGCUGGGATT against Snrnp48: the z-score is -2.56 (active). Consider GGCCAUAGAUAUUCAAGGUTT against Olfr218, for which the z-score is 0.293. Then GCGGAAAUCUAAUUGCUUGTT against Kat5, with -0.0418.

In the case of GCAGUCCUCGUCCUCAAAGTT against Btbd10, the z-score was 2.16 (active). The value for GGCAGAAAGCAGAAACAGUTT against Mok was -0.901; that for GGAAGUCAAGAUCUCACCUTT against Lrrc25 was -0.864. For the sequence GGAGGCCAAGCAGAAAGAGTT against Kars, the z-score was 0.184. As for GGCUGCUGAAGCAAAUAAGTT against Ankrd17, the z-score is 3.38 (active). For GGACUUCCCGAACUACAUATT against Zfp52, the z-score was 0.0339. The value for GGGAAACAAAAAAGAUUUCTT against Ptpn13 was 0.619. On to GGUGGUUGAACAUAAGACUTT against Zfp688, for which the z-score is 1.27. CCUCCAAGACUUAAAAGUATT against Csde1: the z-score is 0.776. Then CCCAGAUGAACAAAUGACCTT against Tceanc, with 0.582. GCUGAGAGUGAACCGAUGUTT against Dyrk4: the z-score was 1.54. Take GGAAUGACUUUUGAGACAGTT against Cyp1a1: the z-score was -0.732.

Take CCUUUGUAGGAACAAUUUATT against Phlda1: the z-score was 0.409. The value for GCUGACCUUCAUUCAUAUATT against Vmn1r27 was -2.06 (active); that for GGAAGGUAAAUGUCUGCUCTT against Selenok was 0.289; that for GGCUAUUUAUAAGUCCAGUTT against Uso1 was -0.307. In the case of GGUAUCUGUGCAAGGGCAATT against Defb5, the z-score is 2.07 (active). For GGAGGAAGAAACAACAAUGTT against Calhm5, the z-score was 0.76. Consider GGGUGCCUACUUGAUCCUUTT against Hgh1, for which the z-score was 1.63. Turning to GCAGAAAGAAACGUAAAUGTT against Dhx57, the z-score was 0.464. As to GGGUUUGACUGUACAGUACTT against Adamts4, the z-score is -1.29.

On to CGGUGGAAAUACCAGGAUGTT against Tshb, for which the z-score is 0.406.

As to GACCACUUCCUUCUAUGCCTT against Slc35c1, the z-score is -2.07 (active).

In the case of GCCAUAUAAGAUUCUUGUGTT against Pi4kb, the z-score was -0.63. The value for “GCAGCGGAGGGUCAAAGAATT against Pym1” was 0.783; that for GGUGGAGAGAAAGAGAAAATT against Mcm8 was 0.767. As for GGCUAAAUUAUUGCGCAAATT against C1qbp, the z-score is 2.34 (active). Take GGCUUUUUGUCUAACAAGUTT against Trappc13: the z-score was 0.23. Then GGCCACUGACCAUGAAGAATT against Gata2, with -0.289. The value for GCACUUUAAAAGAAUCACUTT against Slc2a12 was 2.11 (active); that for CAUUGUCAUUCUAGUUGCATT against Olfr1251 was 0.64.

Turning to GCCGAUGAUGAGAAACGACTT against Cd2, the z-score was -0.279. For GCUAAUGAUUUCCGCUUUGTT against Tyw1, the z-score was 0.367. The value for GGGAGAUCUCCAACACCAATT against Dipk1b was -1.02; that for GGAGAAAGUCAUCUUUGAUTT against Cdk5rap2 was -0.41. The value for GGCAAAUGGAAACAGCCAUTT against Serpina1d was -1.56; that for CGACAGAGGAAGGUAUUGGTT against Gcsh was -2.95 (active); that for “GGAGAUGAGGAAGCUCUUCTT against Usp4” was -0.747. In the case of GGAUGGGUUUGAUCUUAAUTT against Il13ra2, the z-score is 0.519.

Consider GGGAAGAGUGGUGCAAUGATT against Olfr155, for which the z-score was 0.835. The value for GGCCAGAGCAUUUUCUUCATT against Pif1 was 0.72. For the sequence GCUGGAUACUAAUUGCUUATT against Parva, the z-score was 1.27. GGAAGUGGUGGAACUCCUGTT against Tmem215: the z-score is -2.65 (active).

CCAGUUUGCACAAGUUUUCTT against Fyco1: the z-score is 1.94. For CGCUCUGUUAAUGCAGGAUTT against Papss1, the z-score was 3.22 (active). Then GGAAGUAUGAAAUUAUCAGTT against Car12, with 0.0371.

GCACAUUUUAGCCUAAUGGTT against Tpm3: the z-score is -0.785. Take “GGCAUCUUUGGAGACUGGUTT against Sycn”: the z-score is 0.598. Regarding GCCCGGAGAAUAUUAACUATT against Mllt11, the z-score is 2.21 (active).

For GGCUCAAAGACUGAAUCCCTT against Recql4, the z-score was 0.309. With GGACAAGAUUCUAAACUGCTT against Wdr37, the z-score is 1.03. With CGCCAAUUCAUCGUUGACUTT against Ccl3, the z-score was 0.773.

As for GCGAGCUUUAACCUUUCCATT against Olfr1028, the z-score was -2.49 (active). As to GGCACUUUCCCUAUAUUGUTT against Col26a1, the z-score was -1.57. The value for CCCAGGAAGCCUUUGAUCUTT against Gmnn was 0.263; that for CCUUAAUUGGGUUGAAUUCTT against Olfr878 was 2.44 (active). The value for GCCAAAUGAGUCAGAUACUTT against Ak3 was -0.402; that for GGGAGAGAGAAAAAGAAAATT against Park7 was 0.94. As for GGCUGAGUGAAUUGGGAAUTT against Olfr419, the z-score was 1.28. Turning to GGUGAUAUCUUUCCAUCUUTT against Wiz, the z-score is -0.176. Turning to GGCUGUUAUACACUAUCUGTT against Tirap, the z-score is -2.71 (active).

As to GGUGUAUGUCACCCUGACCTT against Sag, the z-score was -0.617. In the case of GGCCUUCAAGUGCAUGAUGTT against Yaf2, the z-score is -1.65. GCAUGUUACUAGGAUAACUTT against Mup20: the z-score was 2.27 (active).

For the sequence GGUCCCAGCAUGUUUACGUTT against Slc2a12, the z-score was 3.04 (active). As to GGCCACUUGUCUCAUUGUGTT against Xlr4c, the z-score was -1.93. For GGAAUGGUUUGGUGAGUUUTT against Pramel1, the z-score is 0.859. On to GGUUAUAGAUGUAAAGUCUTT against Isg20l2, for which the z-score is -0.847. For GCUGAAUACCCUUUUAGUUTT against Atp2c1, the z-score is 0.317. On to GCCUAUUUGACGUGCAGAGTT against Crocc, for which the z-score was -0.0336. Turning to GGAUGAGUUGUCAUUGAUATT against Nck1, the z-score was 0.998. The value for GGUGCUCACGUUUUUCUUATT against B3galnt1 was 0.348; that for GCAGAUACUGAGAUGCUAUTT against Dkk4 was 2.24 (active); that for GGUAUAAGUUGGCAAGAUCTT against Cry2 was 0.849. Take GGAUGAGGAUGGCUAUAAGTT against Zc3h10: the z-score is 0.585. As to GGAUGAGUUUUUAAAGUCATT against Otop2, the z-score is -0.883. On to GGACCUAUUACCUCAAUGATT against Spatc1l, for which the z-score was -2.59 (active).

These data come from PubChem BioAssay AID1508600 (Functional Genomics Laboratory (NCATS/FGL), 2020).
